The full list was thinned out, with hits kept by preference.
ROC1-CUL1 inh: human ROC1-CUL1 E3 ligase inhibition; P62877+Q13616; inhibition, % at 10 µM; in vitro K48 di-Ub FRET, acceptor:donor ratio, 45 min; 140,000 compounds, 0.6% hits; AID 1347404; in the data active = inhibition above about 25%
A number is an active result; . = inactive.

SMILES	ROC1-CUL1 inh
Cc1ccccc1N1OC2C(=O)N(c3ccccc3Cl)C(=O)C2C1c1ccc(N(C)C)cc1 (stereo unspecified)	.
COc1cc(CNCCNC(C)=O)ccc1OCC(O)CN1CCSCC1 (stereo unspecified)	.
O=C(CCC1CCCN(Cc2ncc[nH]2)C1)NC1CC1 (stereo unspecified)	.
O=C1NC(=Nc2ccc(Br)cc2)S/C1=C\c1ccccc1O	.
CCS(=O)(=O)N(C)c1ccc(C(=O)N2CCc3ccccc32)cc1	.
COc1cc(C(C)=O)ccc1OCc1cc(C(=O)NC2CCOCC2)no1	.
CSc1ccccc1C(=O)NCc1c(C)ncc2c1CCN(C(=O)Cc1cccc(F)c1)C2	.
O=C(O)c1cccc(-c2ccc(-c3nc4sc5c(c4c(=O)[nH]3)CCCC5)o2)c1	97.4
CC1(C)CC(=O)C(C(c2ccc(C(=O)O)cc2)C2C(=O)CC(C)(C)CC2=O)C(=O)C1	.
CC1=NN(c2cc(Cl)cc(Cl)c2)C(=O)/C1=C\c1ccc(N2CCOCC2)cc1	.
COc1ccc(S(=O)(=O)Nc2ccccc2N)cc1	.
Cc1cc(/C=C2\C(=O)NC(=O)N(c3ccc(Cl)c(Cl)c3)C2=O)c(C)n1-c1cccnc1	39.7
CCOc1ccc(N2C(=O)C(C=Nc3cc(N)cc(C(=O)O)c3)C(=O)NC2=S)cc1 (stereo unspecified)	90.5
CC(=O)Nc1ccc(NS(=O)(=O)c2ccc(C(C)(C)C)cc2)cc1	.
CCc1ccccc1-n1c(C)cc(/C=C2\C(=O)NC(=O)N(c3cccc(C)c3)C2=O)c1C	.
Cc1ccc(N2CC(=O)C(c3nc4ccccc4c(=O)[nH]3)C2=N)cc1 (stereo unspecified)	.
CC(C)(C)c1ccc(S(=O)(=O)Nc2ccc(O)c(C(=O)O)c2)cc1	.
COc1cccc(/C=N/N2C(=O)c3ccccc3C2=O)c1O	.
CC(C)(C)NC(=O)Nc1cccc(Cl)c1	.
CCN=C1CC=CC=C(C(=O)/C=C/c2ccc(Cl)c(Cl)c2)C1=O	62
CCc1ccccc1-n1c(C)cc(C=C2C(=O)c3ccccc3C2=O)c1C	.
COc1cc(OC)c(OC)cc1/C=C1/SC(=Nc2ccccc2)NC1=O	.
COC(=O)CC1C(=O)NCCN1Cc1nc(N(C)Cc2ccc(OC)c(OC)c2)c2ccccc2n1 (stereo unspecified)	.
Cc1ccc(C(=O)C2C(=O)C(=O)N(CC3CCCO3)C2c2cccc(Oc3ccccc3)c2)cc1 (stereo unspecified)	.
CC(C)(C)c1ccc(OCCn2c(=N)n(CCO)c3ccccc32)cc1	.
CC1=NN(c2ccccc2)C(=O)/C1=C/c1cccc(OC2CSC2)c1	32
Cc1cccc(C)c1Oc1ncccc1CNC(=O)C1CCN(C)C1 (stereo unspecified)	.
COc1cc(/C=C2/C(=O)N(c3cccc(Cl)c3)N=C2C)ccc1OC(=O)c1cccs1	.
COc1ccc(/C=C/CN2CCC(CO)(Cc3ccc(OC)cc3)CC2)cc1	.
COc1ccc(N=C2NC(=O)/C(=C/c3ccc(OCc4cccc(C(=O)O)c4)c(OC)c3)S2)cc1	.

Screening data (PubChem BioAssay)
